High-throughput results: PubChem, National Center for Advancing Translational Sciences (NCATS)
In the library only some 1.4% were active in any assay of this set; here they are far more common.
BRCA1 expr act = BRCA1 expression activation. MCF7-BRCA1-FFLuc reporter, luminescence, 48 h; response scale: scaled: vehicle 0%, 10 µM genistein 100%. AID 624202. Potency, µM (top dose mostly 46.1 µM), inactives show at the highest dose activation, most hits filed as activators. 380,000 tested, 1.1% active; also: potency is read from the fitted curve at half-maximal effect; nearly all actives have a fitted effect of over 80% in size
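Luminescence from a BRCA1-driven firefly luciferase in MCF7 cells was the read-out, taken 15 min after substrate addition following 48 h compound exposure at 37 °C. Data were normalized to a 10 microM genistein control and DMSO vehicle.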
p53 reactivation = mutant p53 re-activation in reporter cells; H1299 p53-A138V BP100-luciferase reporter, luminescence, 24 h; Potency, µM (doses to about 92.2 µM), for the others: top-dose activity change, positive = activation, actives largely listed as activators; 320,000 tested, 0.063% active; AID 504706; also: potency is read from the fitted curve at half-maximal effect; % of control where 0% means no effect; nearly all actives have a fitted effect of over 45% in size
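p53-null H1299 cells stably carrying temperature-sensitive p53-A138V and a BP100-luciferase reporter were pinned with compounds (4-point, 1:5 series) and held 24 hrs at 37 deg C. Luminescence was read 10 min after detection reagent.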
uPA surface inh = cell surface uPA generation inhibition. AID 540303. 330,000 tested, 0.31% active. Potency, µM (titrated, usually from 38.3 µM), inactives show top-dose activity change, negative = inhibition, usual class: inhibitors. cell surface uPA generation assay, qHTS; active = well fitted inhibition curve with a large enough effect; inconclusive = small, poorly fitted or top-dose-only effect; inactive = no such curve, though single readings can be large or run the other way; tested in mouse RAW 264.7 cells; also: potency is read from the fitted curve at half-maximal effect; % is scaled to controls: 0 for no effect and ±100 for the full control effect; nearly all actives have a fitted effect of over 55% in size
IL2 activator = activates IL-2 in a cell-based reporter assay. IL-2 activation reporter assay, cell-based qHTS; stimulated with anti-CD3/CD4/CD28 beads; in transgenic mouse T cells. activation, % (series mostly up to about 46 µM). 360,000 tested, 0.065% active. AID 652025; in the data active = activation above about 50%; inconclusive = mostly about 30% to 49%; also: 0% is about no effect
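Unstimulated transgenic mouse T cells; 60-min compound exposure; bead-based TCR/CD4/CD28 stimulation; 18 h culture, 37 degrees C; dual fluorescence (EGFP, DsRed) plate cytometry.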
TCR activator = activators of T cell receptors; AID 504894; 330,000 tested, under 10 active; Potency, µM (series often up to 9.22 µM), for inactives: at the highest dose activation of IL-2 secretion, usual class: activators; primary human leukocytes, anti-CD3, IL-2 HTRF, 48 h; also: % of control where 0% means no effect
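Readout: HTRF IL-2, Eu-cryptate/d2 antibody pair, 320nm excitation, 665nm emission. Stimulus: a-CD3 beads, no co-stimulation. Cells: primary human leukocytes. Exposure: 48 hr with compound.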
Numbers without * were called inactive; [ ] = remark or other dose. Unless noted, calls follow the shape of the dose curve; as a rule, active = well fitted curve in the direction sought with a large enough effect; inconclusive = small, poorly fitted or top-dose-only effect, or another doubt; inactive = no such curve, though single readings can be large; an effect the other way counts as inactive or inconclusive.

How did CC(=O)c1ccc(NC(=O)CN2CCN(c3ncccn3)CC2)cc1 do in these assays?
BRCA1 expr act: -21%; p53 reactivation: 0%; uPA surface inh: -6%; IL2 activator: -1

Results for CN(C)C(=O)CNc1ccn2nc(-c3cccc(Cl)c3)cc2n1 ?
BRCA1 expr act: 5µM*; IL2 activator: 0

How did Cc1ccnc(NC(=O)c2ccccc2NC(=O)c2ccc(Cl)cc2Cl)c1 do in these assays?
BRCA1 expr act: -31%; p53 reactivation: -38%; uPA surface inh: 2.8µM*; IL2 activator: 0

How did COC(=O)C1=C(C)N(c2ccc(C)c(C)c2)/C(=C/c2ccco2)C1=O do in these assays?
BRCA1 expr act: -25%; p53 reactivation: 1%; uPA surface inh: 2%; IL2 activator: 71*; TCR activator: -1%

What do the screens show for `Cc1cc(C(=O)Nc2ccc(S(=O)(=O)Nc3onc(C)c3C)cc2)c(C)o1`?
BRCA1 expr act: -1%; p53 reactivation: 1%; uPA surface inh: 10%; IL2 activator: -2

Results for CCOC(=O)C1=C(O)/C(=C/c2cn(CC(=O)N3CCCC3)c3ccccc23)SC1=Nc1ccccc1 ?
BRCA1 expr act: -15%; p53 reactivation: -2%; uPA surface inh: 4%; IL2 activator: 219*; TCR activator: 0%[46.1 µM]

How did Cc1ccc2nc3sc(C(=O)NCc4ccco4)c(N)c3cc2c1 do in these assays?
BRCA1 expr act: inconclusive; p53 reactivation: inconclusive; uPA surface inh: -1%; IL2 activator: 167*; TCR activator: -7%[46.1 µM]

Results for Cc1ccc(-n2ncc(C(=O)Nc3cc(Cl)cc(Cl)c3)c2C2CCNCC2)cc1C ?
BRCA1 expr act: -91%; p53 reactivation: -5%; uPA surface inh: 11µM*; IL2 activator: 0; TCR activator: 7%

How did O=C(COc1ccccc1C(=O)Nc1ccccc1)NC1CCCCC1 do in these assays?
BRCA1 expr act: 0%

How did CCCCc1ccc(Nc2ncnc3nc[nH]c23)cc1 do in these assays?
BRCA1 expr act: 4.5µM*; p53 reactivation: inconclusive; uPA surface inh: inconclusive; IL2 activator: -2; TCR activator: 0%

Results for Cc1ccc(C2=N/C(=C/N3CCOCC3)C(=O)O2)cc1 ?
BRCA1 expr act: 8.9µM*; p53 reactivation: inconclusive; uPA surface inh: 3%; IL2 activator: 0; TCR activator: 2%

Results for CC(CC(=O)NCc1ccc(Cl)cc1Cl)CC1=NS(=O)(=O)c2ccccc2N1 (centres undefined) ?
BRCA1 expr act: 0%

How did CN1CCc2nc(NC(=O)c3cccc(S(=O)(=O)N4CCc5ccccc54)c3)sc2C1 do in these assays?
BRCA1 expr act: -45%; p53 reactivation: -3%; uPA surface inh: -2%; IL2 activator: -1; TCR activator: 0%

Results for CC(C)C(=O)NNc1nc2ccccc2s1 ?
BRCA1 expr act: 8.9µM*; p53 reactivation: 14%; uPA surface inh: -7%; IL2 activator: -1; TCR activator: 5%

Results for CCOc1ccc2nc(NC(=O)C(CC)Sc3nc(C)cc(=O)[nH]3)sc2c1 (centres undefined) ?
BRCA1 expr act: 5.6µM*; p53 reactivation: inconclusive; uPA surface inh: -9%; IL2 activator: -1; TCR activator: 0%

Results for COc1ccc(OCC(=O)OCc2cc(=O)n3nc(C4CC4)sc3n2)cc1 ?
BRCA1 expr act: 0%

How did COC(=O)c1ccc(NC(=O)CSc2ncc3c(n2)-c2cc(Cl)ccc2N(Cc2ccccc2)S3(=O)=O)cc1 do in these assays?
BRCA1 expr act: -8%

What do the screens show for `CNC(=O)CSc1nc2nn(-c3ccccc3)c(=O)c-2c2n1CCCCC2`?
BRCA1 expr act: -41%; p53 reactivation: 1%; IL2 activator: 3; TCR activator: 5%

How did CC(C)(C)c1ccc(-c2nc(C#N)c(NCc3ccncc3)o2)cc1 do in these assays?
BRCA1 expr act: 11µM*; p53 reactivation: inconclusive; IL2 activator: -1; TCR activator: -6%

Results for Clc1ccc(-n2nnnc2SCc2cn3ccccc3n2)cc1 ?
BRCA1 expr act: -9%; p53 reactivation: -3%; uPA surface inh: -4%; IL2 activator: 0; TCR activator: -3%

How did C/C(Cc1ccccc1)=N\NC(=O)c1ccccn1 do in these assays?
BRCA1 expr act: 2.2µM*; p53 reactivation: inconclusive; uPA surface inh: -7%; IL2 activator: 0; TCR activator: -6%

How did CCc1ccc(NC(=O)c2ccc(NS(=O)(=O)c3c(C)noc3C)cc2)cc1 do in these assays?
BRCA1 expr act: 5%

How did CCCCN(Cc1ccccc1)c1ncnc2nc[nH]c12 do in these assays?
BRCA1 expr act: 13µM*; p53 reactivation: inconclusive; uPA surface inh: 3%; IL2 activator: -1; TCR activator: -1%[46.1 µM]
